From PubChem BioAssay (NCATS) come the findings set out here.

Each structure is given as a SMILES string. Results filed as inconclusive are left out. Calls of active or inactive are those of the source. Calls follow the shape of the dose curve; as a rule, active = well fitted curve in either direction with a large enough effect (not every such curve was filed as active); inconclusive = small, poorly fitted or top-dose-only effect, or another doubt; inactive = flat fitted curve, though single readings scatter.
% is scaled to controls: 0 for no effect and ±100 for the full control effect.

This experiment is described as follows: Stat Signaling Pathway (AID 446). To be noted: ME-180 (cervical carcinoma) SIE beta-lactamase reporter, IL-6 stimulated, 5 h; at 17.2 µM (top of the series) unless noted. As to the method: NCGC Assay Overview: The IL-6/STAT signaling pathway was assayed in ME-180 cervical carcinoma cells by a beta-lactamase reporter gene controlled by a STAT Inducible Element (SIE). This reporter is induced by IL-6 at 40 pM AC50 and inhibited by the pan JAK inhibitor, 2-(1,1-Dimethylethyl)-9-fluoro-3,6-dihydro-7H-benz[h]-imidaz[4,5-f]isoquinolin-7-one, at approximately 10 nM AC50. Plated cells were incubated overnight and on the following day, stimulated with 40 pM IL-6 for 5 hrs. The assay was screened at the AC50 of IL-6 activation to identify both inhibitors and activators of IL-6/STAT signaling.
NCGC Assay Protocol Summary: Cells were trypsinized, washed in assay medium (AM, OPTI MEM with 0.5% fetal bovine serum, 0.1 mM nonessential amino acids, 1 mM sodium pyruvate, 10mM HEPES pH 7.3, 100U/ml penicillin, and 100 ug/ml streptomycin) and suspended at 6 x 10e5/ml in AM. Approximately […] cells in 5 uL/well was dispensed into 1536 well plates and the cells were incubated overnight at 37 C. 23 nL of compound were delivered by a pin tool and 1 uL of IL-6 (40 pM final concentration in AM) was added. After centrifugation at 1000 rpm for less than a minute, plates were incubated at 37C for 5 hrs. One uL of detector mix (LiveBLAzerTM, Invitrogen) was added, the plates incubated at room temperature for 2.5 hrs, and fluorescence intensity at 460 and 530 nm emission was measured at 405 nm excitation by an Envision (Perkin Elmer) or Safire II (Tecan). Data were normalized by GeneData to the controls for AC90 stimulation (300 pM IL-6) and to AC90 inhibition (125 nM Jak inhibitor, 40 pM IL-6 in AM).
Take `C=CCOc1ccc(C2/C(=C(\O)c3ccc(F)cc3)C(=O)C(=O)N2CCCN(C)C)cc1` (stereo not given): the activity, negative = inhibition is 17% (inactive). `COc1ccc(N2C(=O)C3C(C2=O)C2C=CC3C23CC3)c(OC)c1` (stereo not given): the activity, negative = inhibition was 0.0769% (inactive). As for `Cc1[nH]c(=O)[nH]c(=O)c1S(=O)(=O)N1CCCC1`, the activity, negative = inhibition is 12% (inactive). In the case of `CCOc1nc(Oc2cccc(C(=O)O)c2)nc(Oc2cccc(C(=O)O)c2)n1`, the activity, negative = inhibition was 8.24% (inactive). In the case of `O=C(NC1(C(F)(F)F)C(=O)Nc2c1c(=O)[nH]c(=O)n2-c1ccccc1)c1cccnc1` (stereo not given), the activity, negative = inhibition is 3.92% (inactive). On to `CCOC(=O)c1c(C(F)(F)C(F)(F)C(F)(F)C(F)(F)F)n[nH]c1C`, for which the activity, negative = inhibition is -8.59% (inactive). As to `O=C(NC1CCCCC1)[C@H](O)[C@@H](O)C(=O)NC1CCCCC1`, the activity, negative = inhibition is 4.25% (inactive).

Regarding `CC(C)OC(=O)[C@H]1[C@H](c2ccc(Cl)cc2)[C@@](C#N)(C(N)=O)[C@@H]2C=CC(C(N)=O)=CN21`, the activity, negative = inhibition is -11.5% (inactive). As to `CN(C)S(=O)(=O)Nc1ccc(NS(=O)(=O)N(C)C)c(S(=O)(=O)c2ccccc2)c1`, the activity, negative = inhibition is 21.4% (inactive). Then `O=C(CSc1ncnc2nc[nH]c12)c1ccccc1`, with 1.65% [at 7.69 µM] (inactive). In the case of `c1ccc(-c2nnc(OCCN3CCOCC3)c3ccccc23)cc1`, the activity, negative = inhibition is 5.26% (inactive).

Regarding `c1coc(-c2nc3nc4ccccc4nc3n2-c2ccc3c(c2)OCCO3)c1`, the activity, negative = inhibition is -8.28% (inactive).

For `COc1ccc(Cn2c(CCCO)nc3ccccc32)cc1OC`, the activity, negative = inhibition was -4.44% (inactive). Take `Cn1c2c(c(=O)n(C)c1=O)C(NC(=O)C(C)(C)C)(C(F)(F)F)C(=O)N2` (stereo not given): the activity, negative = inhibition is 6.52% (inactive). For `N#C/C(C(=O)N1CCOCC1)=C1/SC(Cc2ccccc2)C(=O)N1c1ccccc1` (stereo not given), the activity, negative = inhibition was -8.3% (inactive). `CCOC(=O)C1=C(N)c2ccccc2CC1C(C)C` (stereo not given): the activity, negative = inhibition was -8.13% (inactive). In the case of `COc1ccc(C2C(C#N)=C(SC)NC3=C2C(=O)CC(C)(C)C3)cc1` (stereo not given), the activity, negative = inhibition was -6.08% (inactive). Then `CC1(C)Cc2nc(NCCN3CCOCC3)c(C#N)cc2CO1`, with 11% (inactive); and `Cc1ccccc1N1C(=O)C2ON(c3ccccc3)C(c3cccnc3)C2C1=O` (stereo not given), with -4.14% (inactive).

Consider `O=C1C(=O)N(CCCn2ccnc2)C(c2ccccn2)/C1=C(/O)c1ccccc1` (stereo not given), for which the activity, negative = inhibition is -2.92% (inactive). With `O=C(NCCC1=CCCCC1)c1ccc(=O)oc1`, the activity, negative = inhibition is 7.23% (inactive).

As for `COn1c(=S)[nH]c2ccccc2c1=O`, the activity, negative = inhibition was 8.68% (inactive). The value for `C=CCn1c(SCC#N)nc2c(c1=O)C(C)(C)Cc1ccccc1-2` was -1.93% (inactive). As to `CCCOc1ccc(C2/C(=C(/O)c3ccccc3)C(=O)C(=O)N2CCCN(C)C)cc1OC` (stereo not given), the activity, negative = inhibition was 10.3% (inactive). Take `Cc1cc(C)n(Cc2ccc(C(=O)NCCC3=CCCCC3)o2)n1`: the activity, negative = inhibition was 1.51% (inactive).

As to `Cn1ncc(N=Cc2c(O)ccc3ccccc23)c1C(=O)N1CCOCC1`, the activity, negative = inhibition is -16.5% (inactive). For the compound `C[n+]1cccc(CNC(=O)/C=N/O)c1`, the activity, negative = inhibition is 7.83% (inactive). Consider `CC1(C)Cc2c(c(N3CCOCC3)nc3sc4c(=O)[nH]cnc4c23)CS1`, for which the activity, negative = inhibition was -18.3% (inactive).

`N#C/C(C(=O)NCc1ccco1)=C1/SC(Cc2ccc(Cl)cc2)C(=O)N1c1ccccc1` (stereo not given): the activity, negative = inhibition was -13.4% (inactive). Then `CCCc1nc(N2CCOCC2)c(C#N)c2c1CCCC2`, with -12.3% (inactive). For the compound `CCCCCC(=O)N1CC2(C)CN(C(=O)CCCCC)CC(C)(C1)C2=O`, the activity, negative = inhibition is 5.3% (inactive). For `O=C1OC(N2CCN(C/C=C/c3ccccc3)CC2)c2ccccc21` (stereo not given), the activity, negative = inhibition is 0.214% (inactive).

Consider `Cc1c(Cl)c(C(F)(F)F)nn1CC(=O)N1CCSCC1`, for which the activity, negative = inhibition was 5.37% (inactive). On to `CC1(c2ccco2)NC(=O)NC1=O` (stereo not given), for which the activity, negative = inhibition is 5.48% (inactive). Then `COC(=O)Sc1nc(N2CCOCC2)c2c(c1C#N)CC(C)(C)OC2`, with -18.3% (inactive). For the compound `CC1(C)CC(=O)C(C2=NC(C)(C)Cc3ccccc32)=C(O)C1`, the activity, negative = inhibition was 0.129% (inactive). On to `CCCCNc1nc2c(c(=O)n(C)c(=O)n2C)n1Cc1cccc(OC)c1`, for which the activity, negative = inhibition is -17% (inactive). Consider `CCCOc1ccc(CSC(CC(=O)O)C(=O)O)cc1` (stereo not given), for which the activity, negative = inhibition was 6.22% (inactive). With `CCOC(=O)N1CCN(C2OC(=O)c3ccccc32)CC1` (stereo not given), the activity, negative = inhibition was 25.6% (inactive).

In the case of `COc1ccc(OC)c(C2=Nn3c(nnc3-c3ccco3)SC2)c1`, the activity, negative = inhibition was -6.07% (inactive).
